From PubChem
The entries come from a sample that favours hits as a whole.
KDM5B inh = Primary screen for KDM5B Histone Demethylases FDH-coupled qHTS. Lysine-specific demethylase 5B (Homo sapiens), Q9UGL1. KDM5B demethylase, FDH-coupled NADH fluorescence (FDH is formaldehyde dehydrogenase). Potency, µM (highest dose often 57.7 µM), actives largely listed as inhibitors. actives 2.6% (n = 220,000); active = well fitted inhibition curve with a large enough effect; also: nearly all actives have a fitted effect of over 70% in size
Target sequence (Q9UGL1 whole entry, looked up): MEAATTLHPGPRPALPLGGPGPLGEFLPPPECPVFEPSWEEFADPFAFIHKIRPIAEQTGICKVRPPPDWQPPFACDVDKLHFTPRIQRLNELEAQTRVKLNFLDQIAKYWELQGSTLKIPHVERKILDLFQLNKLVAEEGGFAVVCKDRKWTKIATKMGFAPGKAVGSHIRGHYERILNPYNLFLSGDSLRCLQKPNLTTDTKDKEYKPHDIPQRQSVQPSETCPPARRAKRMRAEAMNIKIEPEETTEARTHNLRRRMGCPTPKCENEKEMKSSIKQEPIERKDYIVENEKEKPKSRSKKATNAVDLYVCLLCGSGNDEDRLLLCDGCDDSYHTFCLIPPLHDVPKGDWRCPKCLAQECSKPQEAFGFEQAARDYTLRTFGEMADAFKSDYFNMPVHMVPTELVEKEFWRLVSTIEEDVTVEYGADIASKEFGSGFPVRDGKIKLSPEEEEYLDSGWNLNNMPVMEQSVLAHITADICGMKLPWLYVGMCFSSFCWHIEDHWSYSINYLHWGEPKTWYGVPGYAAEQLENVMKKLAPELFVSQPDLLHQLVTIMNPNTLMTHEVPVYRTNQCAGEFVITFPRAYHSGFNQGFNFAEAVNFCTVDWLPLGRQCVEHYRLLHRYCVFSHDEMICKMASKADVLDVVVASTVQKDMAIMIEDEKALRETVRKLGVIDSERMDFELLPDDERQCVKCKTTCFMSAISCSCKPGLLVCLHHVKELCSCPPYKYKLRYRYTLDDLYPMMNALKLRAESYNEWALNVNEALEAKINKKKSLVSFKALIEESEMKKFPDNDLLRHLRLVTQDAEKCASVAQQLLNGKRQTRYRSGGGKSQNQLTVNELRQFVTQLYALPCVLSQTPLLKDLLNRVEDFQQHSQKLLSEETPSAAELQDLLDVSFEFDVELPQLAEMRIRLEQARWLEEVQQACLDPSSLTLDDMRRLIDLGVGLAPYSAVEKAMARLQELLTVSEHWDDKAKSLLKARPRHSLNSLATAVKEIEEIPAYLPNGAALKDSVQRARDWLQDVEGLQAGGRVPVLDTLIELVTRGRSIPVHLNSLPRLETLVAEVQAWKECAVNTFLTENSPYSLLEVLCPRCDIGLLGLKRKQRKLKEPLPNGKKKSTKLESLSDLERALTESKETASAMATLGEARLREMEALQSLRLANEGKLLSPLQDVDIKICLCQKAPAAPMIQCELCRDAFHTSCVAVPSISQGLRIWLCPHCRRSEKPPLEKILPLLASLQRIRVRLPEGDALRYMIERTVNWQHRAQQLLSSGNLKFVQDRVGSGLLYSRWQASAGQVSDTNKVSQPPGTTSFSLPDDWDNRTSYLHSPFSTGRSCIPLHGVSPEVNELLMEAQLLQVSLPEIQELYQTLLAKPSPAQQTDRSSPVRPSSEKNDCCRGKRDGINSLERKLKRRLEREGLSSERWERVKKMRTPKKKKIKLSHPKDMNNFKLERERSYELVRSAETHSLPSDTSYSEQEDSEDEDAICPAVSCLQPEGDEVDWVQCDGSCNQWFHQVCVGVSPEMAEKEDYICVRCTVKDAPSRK
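Measured: NADH fluorescence change, 30 min, RT. System: KDM5BΔAP 200 nM final, H3K4me3 peptide, α-KG, Fe(II), ascorbate, NAD⁺ plus FDH, pH 7.5 HEPES. Compounds: titrated, 10 min pre-incubation with enzyme.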
A number is an active result; 0 = inactive.

SMILES	KDM5B inh
c1cncc(CNCCN2CCCC2)c1	0
COc1ccc([C@@H]2CN(c3nccc(C)n3)[C@@H]3C4CCN(CC4)[C@@H]32)cc1	14µM
CC(Cc1ccco1)NCc1cc2ccccc2o1 (stereo unspecified)	0
O=c1c(-c2cccs2)ccc2n1C[C@H]1C[C@@H]2CN(Cc2cc3ccccc3o2)C1	31.6µM
O=C(Nc1ccc(=O)n2c1[C@@H]1C[C@@H](CN(S(=O)(=O)c3ccccc3)C1)C2)c1ccco1	0
CCn1cc(C(=O)OC(C)C(=O)NC(=O)NC(C)(C)C)c2ccccc21 (stereo unspecified)	0
CSCC(=O)N1C[C@@H]2C[C@H](C1)c1c(-c3ccc(SC)cc3)ccc(=O)n1C2	0
O=C(Nc1ccc2n(c1=O)C[C@H]1C[C@@H]2CN(C(=O)c2ccccn2)C1)c1ccccc1	0
CN1CCN(C(=O)COc2ccc3ccccc3c2)CC1	0
N#Cc1ccc(NC(=O)CN2CCc3sccc3C2c2cccs2)cc1Cl (stereo unspecified)	0
CC(C)(CC(=O)O)CC(=O)N1C[C@@H]2C[C@H](C1)c1ccc(-c3cccc(C#N)c3)c(=O)n1C2	0
O=C(C1CCCC1)N1[C@H]2CC[C@@H]1c1cnc(-c3ccc(F)cc3)nc1C2	0
COc1ccc([C@@H]2CN(C(=O)c3sccc3C)[C@@H]3C4CCN(CC4)[C@@H]32)cc1	0
Cc1nc(-c2ccco2)cc([C@H]2CN3CC[C@H]2C[C@@H]3CNC2CCOCC2)n1	22µM
COc1ccc(CCNCc2ccc(Br)cc2)cc1	0
FC(F)Oc1ccc(CNCCc2c[nH]c3ccccc23)cc1	0
O=C1CSC(c2ccc(Cl)cc2)c2cn[nH]c2N1 (stereo unspecified)	0
COc1ccc(-c2cc([C@H]3CN4CC[C@H]3C[C@@H]4CNC(=O)c3ccc(N(C)C)cc3)n(C)n2)cc1	0
CCCn1c(C)c(C(=O)OCc2ccccc2)c2cc(O)ccc21	0
O=C(Nc1ccc2n(c1=O)C[C@H]1C[C@@H]2CN(C(=O)NC2CCCCC2)C1)c1ccccn1	0
N#CC1(c2ccccc2)CCN(C(=O)c2cccc(-n3cnnc3)c2)CC1	0
CN(C)C(=O)Oc1ccc2c(=O)c(-c3ccccc3)coc2c1	0
C=C[C@H]1CN2CC[C@H]1C[C@@H]2CNC(=O)c1ccc(F)c(Cl)c1	0
COc1ccc([C@@H]2CN(S(=O)(=O)N3CCCC3)[C@@H]3C4CCN(CC4)[C@@H]32)cc1	0
CCN(CC)C[C@H]1CN2CC[C@H]1C[C@@H]2CNC(=O)Nc1cccc(SC)c1	0
SMILES	KDM5B inh
Cc1cccc(CC(=O)N2CC(N(Cc3ccccc3)C3CCOCC3)C2)c1	0
COc1ccccc1CNC(=O)[C@H]1CN2CC[C@H]1C[C@@H]2Cn1cc(C2(O)CCCC2)nn1	0
Cc1cc(C)c(NC(=O)c2cn(Cc3ccccc3)nn2)c(C)c1	0
COc1cc(CNC2CN3CCC2CC3)ccc1OCc1c(F)cccc1Cl (stereo unspecified)	0
Cc1ccccc1-c1ccc2n(c1=O)C[C@H]1C[C@@H]2CN(C(=O)NC2CCCCC2)C1	35µM
O=C(C1CCOCC1)N1CCC2(CC1)NCc1ccccc1-n1ccnc12	0
O=c1ccc(-c2cccs2)c2n1C[C@H]1C[C@@H]2CN(S(=O)(=O)c2cccs2)C1	31.6µM
Cc1ccc(C(=O)NC[C@H]2C[C@@H]3CCN2C[C@@H]3c2cc(-c3cccs3)nc(C)n2)cc1	35µM
CSCC(=O)N1C[C@@H]2C[C@H](C1)c1c(-c3ccc(NC(C)=O)cc3)ccc(=O)n1C2	28.2µM
O=C(O)CSCC(=O)N1C[C@@H]2C[C@H](C1)c1ccc(-c3cccc(C(F)(F)F)c3)c(=O)n1C2	31.6µM
Cn1cc(CN2CCN(C(=O)COc3ccccc3)CC2)ccc1=O	0
Cn1cc(C(=O)NCC(=O)NC(C)(C)C)c2ccccc21	0
Cn1cc(C(=O)OCC(=O)NC(=O)NC(C)(C)C)c2ccccc21	0
COCCC(=O)N1C[C@@H]2C[C@H](C1)c1ccc(-c3cccc(C(F)(F)F)c3)c(=O)n1C2	40µM
O=C(Nc1ccc(=O)n2c1[C@@H]1C[C@@H](CN(S(=O)(=O)c3ccccc3)C1)C2)c1ccccc1	0
O=C(c1ccccc1)N1C[C@@H]2C[C@H](C1)c1c(-c3ccccc3F)ccc(=O)n1C2	0
O=C(C1CCCCC1)N1C[C@@H]2C[C@H](C1)c1c(/C=C/c3ccc(Cl)cc3)ccc(=O)n1C2	25µM
O=C(c1ccc(F)cc1)N1C[C@@H]2C[C@H](C1)c1c(-c3cncnc3)ccc(=O)n1C2	0
CC(C)(C)c1cn(C[C@H]2CC3CCN2C[C@@H]3C(=O)Nc2nccs2)nn1 (stereo partly specified)	0
COc1ccc(-c2cn(C[C@H]3CC4CCN3C[C@@H]4C(=O)NCc3ccc(F)cc3)nn2)cc1 (stereo partly specified)	0
